Pf growth 48h – P. falciparum growth inhibition at 48 hours (one generation); AID 504832; hit rate 5.9% among 310,000; P. falciparum luciferase growth in erythrocytes, 48 h; Potency, µM (doses to about 28.7 µM), for inactives: at the highest dose activity change, negative = inhibition, usual class: inhibitors; also: potency is read from the fitted curve at half-maximal effect
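Parasite viability was followed by luminescence of a genomically integrated firefly luciferase. Cultures held 0.1% parasitemia at 2% hematocrit (final), incubated under 5% CO2 at 37 C.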
Sm TGR block – blocks Schistosoma mansoni thioredoxin glutathione reductase | hit rate 3% among 360,000 | Potency, µM (doses to about 114 µM), without a hit: top-dose activity change, negative = inhibition, most hits filed as inhibitors | purified TGR, DTNB reduction, TNB absorbance 405 nm | Q962Y6; also: potency is read from the fitted curve at half-maximal effect; nearly all actives have a fitted effect of over 60% in size
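TGR 20 nM + NADPH 100 uM (dispensed conc.), cpd preinc 15 min RT; start with NADPH (500 uM addition) then DTNB (15 mM addition). Kinetic TNB absorbance, 405 nm filter. Four-parameter Hill fit across titration.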
HCMV inh – inhibitors of human cytomegalovirus; activity change, negative = inhibition, % at 57.5 µM; HFF cells, HCMV-luciferase reporter, 72 h; active compounds read low; hit rate 4.5% among 410,000; in the data active = activity change below about -60%; inconclusive = no clear call, values can overlap the other calls; inactive = above about -39%
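Steps: HFFs plated, 16 h 37C; compounds added; HCMV-luciferase added to MOI 1 PFU/cell; 72 h 37C; OneGlo reagent, 5 min room temperature; luminescence read, normalized to controls.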
Giardia FBPA inh – inhibitors of Giardia lamblia fructose-1,6-bisphosphate aldolase. A8B2U2. purified Giardia FBPA. Potency, µM (series often up to 59.6 µM), for inactives: at the highest dose activity, negative = inhibition, hits mostly inhibitors. hit rate 0.71% among 290,000; also: potency is read from the fitted curve at half-maximal effect; nearly all actives have a fitted effect of over 55% in size
Target sequence (A8B2U2 whole entry, looked up): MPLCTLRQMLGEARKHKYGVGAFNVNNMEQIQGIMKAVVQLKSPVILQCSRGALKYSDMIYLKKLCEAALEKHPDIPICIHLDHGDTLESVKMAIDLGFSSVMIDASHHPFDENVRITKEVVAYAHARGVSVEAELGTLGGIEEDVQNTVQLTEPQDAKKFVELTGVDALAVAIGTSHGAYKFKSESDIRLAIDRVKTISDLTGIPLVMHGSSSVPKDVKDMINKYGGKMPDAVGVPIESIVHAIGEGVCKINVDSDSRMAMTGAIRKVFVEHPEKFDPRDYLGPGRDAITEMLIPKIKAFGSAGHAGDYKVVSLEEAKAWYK
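40 nM FBPA preincubated 10 min at RT with compound (up to 57.5 uM final), then substrate plus GAPDH/TPI/NAD/arsenate coupling and diaphorase/resazurin added. Fluorescence read after 20 min at RT, 525/598 nm.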
Pf growth 96h – P. falciparum growth inhibition at 96 hour, primary screen for plastid delayed-death inhibitors. P. falciparum luciferase reporter growth, 96 h. hit rate 6.9% among 320,000. Potency, µM (series often up to 28.7 µM), without a hit: at the top dose activity change, negative = inhibition, actives largely listed as inhibitors; also: potency is read from the fitted curve at half-maximal effect
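Parasite growth measured via integrated firefly luciferase reporter in P. falciparum. Infected erythrocytes at 2% hematocrit, 0.05% parasitemia final were treated 96 hours at 37 C under 5% CO2, and luminescence was read.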
Numbers without * were called inactive; ? = inconclusive; . = not tested or not shown; [ ] = remark or other dose. Hits are enriched below; roughly 14% of the tested compounds scored in any of these assays. Unless noted, calls follow the shape of the dose curve; as a rule, active = well fitted curve in the direction sought with a large enough effect; inconclusive = small, poorly fitted or top-dose-only effect, or another doubt; inactive = no such curve, though single readings can be large; an effect the other way counts as inactive or inconclusive. % is scaled to controls: 0 for no effect and ±100 for the full control effect.

SMILES | Pf growth 48h | Sm TGR block | HCMV inh | Giardia FBPA inh | Pf growth 96h
CCN1CCN(C2=C(NS(=O)(=O)c3ccc(NC(C)=O)cc3)C(=O)c3ccccc3C2=O)CC1 | ? | ? | -17.0 | . | 10.4µM*
COc1ccccc1-c1cc(C(F)(F)F)nc(S(=O)(=O)CCCC(=O)NC(C)C)n1 | -8.4% | -1.8% | -22.0 | 7.6% | 12.6%
O=[N+]([O-])c1cc(F)c(N2CCCC2)cc1N1CCNCC1 | 5.8% | -24.7% | . | 4.7% | -2.8%
CN1CCN(c2nc3c(c(=O)[nH]c(=O)n3C)n2CCCSc2nnnn2-c2ccccc2)CC1 | ? | 0.6% | -23.2 | -1.8% | 9.28µM*
CCOC(=O)N1CCC(N2CCN(Cc3ccc(C)o3)C(CCO)C2)CC1 (centres undefined) | -6.8% | -7.3% | 15.2 | 3.4% | -19.0%
CCc1cccc(CC)c1N1C(=O)c2cc(N3CCOCC3)c([N+](=O)[O-])cc2C1=O | 14.8% | 2.6% | -16.8 | -6.7% | 11.2%
CCOC(=O)c1ccc(N2CCN(c3cc(Cl)ccc3C)CC2)c(NC(=O)Nc2cccc(OC)c2)c1 | . | 7.7% | 16.8 | . | .
Cc1ccccc1N(C(=O)Cn1nnc2ccccc21)C(C(=O)NCc1ccco1)c1ccncc1 (centres undefined) | ? | ? | -35.1 | -15.0% | .
CCOc1cc(C=C2C(=O)NC(=O)NC2=O)ccc1OS(=O)(=O)c1ccccc1 | . | 22.4µM* | . | ? | -14.1%
O=C1C=CC2(OCCCO2)C(Br)=C1CO | . | . | . | 2.8% | .
C[C@@H]1ON(C)[C@H]2C[C@H]3c4[nH]c5cccc(-c6ccc7c(c6)OCO7)c5c4CCN3C(=O)[C@@H]12 | . | . | -13.5 | . | .
CCOC(=O)C1CCN(S(=O)(=O)c2cc(Br)cc3c2N(C(=O)CC)CC3)CC1 | . | 7.1% | 7.2 | . | .
Cc1cccc(NC(=S)NC(NC(=O)c2ccco2)C(Cl)(Cl)Cl)c1 (centres undefined) | 13.1µM* | ? | 30.4 | -3.0% | .
COC(=O)C[C@@H]1C[C@H]2c3cc(NS(C)(=O)=O)ccc3O[C@H]2[C@H](CO)O1 | . | . | 8.5 | . | .
COc1ccc(N2CCC(CNC(=S)Nc3c(C)cc(C)cc3C)C2)cc1 (centres undefined) | 11.7µM* | 6.8% | -70.2* | -10.1% | ?
COc1cccc(-c2nc(S(=O)(=O)c3ccc(C)cc3)c(N3CCCCCC3)o2)c1 | . | 5.3% | -0.7 | . | .
C#CCOCCOCCOCCNc1nc(N2CCN(C(=O)[C@H]([C@@H](C)CC)n3cc([C@@H](N)Cc4ccc(O)cc4)nn3)CC2)nc(N2CCN(C(=O)[C@H]([C@@H](C)CC)n3cc([C@@H](N)Cc4ccc(O)cc4)nn3)CC2)n1 | 1.85µM* | -0.9% | -19.7 | -0.1% | 1.85µM*
COc1cc(S(=O)(=O)NCc2ccncc2)c(OC)cc1Cl | -20.0% | 5.9% | -79.1* | 1.7% | -83.7%[5.75 µM]
CC(C)(C)OC(=O)N1CCN(c2ccc(CNC(=O)c3ccc(Cl)cc3)cc2)CC1 | ? | -26.7% | -95.2* | -2.9% | 34.3%
CC(=O)Oc1ccccc1C(=O)NC(C)CCc1ccccc1 (centres undefined) | 14.7µM* | -0.1% | -8.7 | 4.8% | ?
COc1ccccc1NC(=O)NCC(=O)Nc1ccc(F)c(F)c1 | -6.4% | 4.5% | 68.7 | -0.5% | 12.7%[5.75 µM]
Cn1c(=O)[nH]c(=O)c2c1nc(SCC(=O)Nc1ccccc1)n2Cc1ccccc1 | 11.7µM* | 6.7% | 25.1 | 3.7% | 9.28µM*
COc1ccc(C(=O)N2CCC[C@@]3(CCN(Cc4ccc(C#N)cc4)C3)C2)cc1 | . | . | . | -2.3% | .
O=C(COC(=O)COc1ccc(Cl)cc1Br)NCc1cccs1 | 16.9% | 14.2% | -24.6 | -0.5% | 26.9%
CN(NS(=O)(=O)c1ccccc1)C(=O)c1ccccc1 | . | . | -99.9* | . | .
SMILES | Pf growth 48h | Sm TGR block | HCMV inh | Giardia FBPA inh | Pf growth 96h
COc1ccc(CNC(=O)c2cc3c(=O)n(Cc4ccc(OC)cc4)ccc3nc2C)cc1 | . | -2.5% | -75.0* | . | .
CCCCN1C(=O)NC(=O)/C(=C/c2cnc(SC)nc2)C1=O | ? | 7.08µM* | 88.6 | -5.2% | -13.9%
Cc1ccc(C)n1-c1ccc(N2CCOCC2)cc1 | 10.4µM* | 24.2% | -73.2* | ? | ?
Cc1cccc(OC(=O)Cn2c(C(F)(F)F)nc3ccccc32)c1 | 15.4% | -4.8% | 23.6 | 7.6% | 114.1%
Nc1ncnc2c1ncn2[C@@H]1O[C@H](CO)[C@@H](O)[C@H]1O | 12.0% | 0.8% | 52.0 | -4.9% | 5.2%
CCCCCN(C(=O)NC(=O)Nc1ccc(C)cc1)S(=O)(=O)c1ccccc1 | 26.1% | -20.8% | -17.1 | 3.2% | 61.2%
O=C(/C=C/c1ccco1)N1CCN(c2ncccn2)CC1 | 77.3% | 20µM* | 42.4 | -0.5% | 14.5%
O=c1[nH]c(C2CCN(S(=O)(=O)c3cccc(Cl)c3)CC2)nc2c1nnn2Cc1ccccc1 | ? | 1.9% | 6.9 | -11.8% | 21.4%
CC(C)C(=O)Nc1ccc2nc(SCCOc3ccccc3)sc2c1 | . | 2.3% | -26.2 | . | .
O=S(=O)(NCc1ccccc1)c1ccc(NC(=S)NCc2ccco2)cc1 | -19.1% | -34.2% | -23.9 | 14.4% | ?
CC(C)N(Cc1ccccc1)C(=O)CN1C(=O)COc2ccc(S(=O)(=O)NC3CCCC3)cc21 | 5.22µM* | -1.3% | -34.1 | 6.2% | ?
C=CCOc1ccc(C=CC(=O)c2c(O)c(OC)c(OC)c(OC)c2OC)cc1 | . | . | -17.4 | . | .
CC(=O)c1ccc(N2CCN(c3ccc(S(=O)(=O)NCCCN(C)C)cc3[N+](=O)[O-])CC2)cc1 | ? | -10.6% | 0.0 | 3.8% | 13.1µM*
COc1ccc(/C=N/NC(=O)c2cnccn2)cc1O | 90.1% | 4.4% | 11.9 | -8.7% | -13.0%
C/C=C/COC(=O)c1[nH]c2c(c1C)C(=O)CC(c1ccco1)C2 (centres undefined) | 1.47µM* | 50.1µM* | -65.3* | -3.4% | -33.9%
COCC(C)NC(=O)c1ccccc1OC(C)=O (centres undefined) | -4.7% | 11.3% | -17.6 | 4.3% | .
Cc1ccc2nc(NC(=O)CN(C)S(=O)(=O)c3ccc(Br)s3)sc2c1 | . | 5.3% | -29.0 | -3.3% | 9.28µM*
O=C1CC(N2CCCCCC2)C(=O)N1c1ccc2c(c1)OCO2 (centres undefined) | 2.3% | 7.94µM* | 18.8 | 5.1% | 18.7%
CCOC(=O)C1CCN(C(=O)c2ccc(S(=O)(=O)Nc3ccccc3OC)cc2)CC1 | ? | 3.9% | -9.2 | . | 11.7µM*
COc1ccc(CNC(=O)CSc2nc(-c3ccccc3)cc(-c3cccs3)c2C#N)cc1 | . | 8.9% | -4.1 | 0.5% | 6.57µM*
CCOC(=O)CNC(=O)N1CCc2cc(S(=O)(=O)N3CCC(C)CC3)ccc21 | . | 0.7% | 54.7 | . | .
C/C(=C\c1csc(C)n1)[C@@H]1C[C@@H]2O[C@]2(C)CCC[C@H](C)[C@H](O)[C@@H](C)C(=O)C(C)(C)[C@@H](O)CC(=O)O1 | 0.0013µM* | . | . | . | ?
